Source: PubChem BioAssay AID1159580 (chemical genetic matrix, 2015)
Hit rate of the full screen: of about 5,500 compounds, about 2,000 (36%) were called active. Inconclusive results (about 18%) are left out. Cut-off read from the data, not from the text of the source: active = normalized growth mostly below about 0.91 (no sharp cut-off); inconclusive = no clear call, values can overlap the other calls; inactive = mostly above about 0.92. The list shows a part of the results.

Assay: chemical genetic growth profiling, strain panel (AID 1159580);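 note: tested at 20 µM; growth read once vehicle control cultures reached saturation at 30 °C; 1 = growth at the plate median or of vehicle wells; lower values mean less growth of the strain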
Settings: growth OD

Measured: normalized growth

CC(C)=CCc1c2c(c(O)c3c(=O)c(O)c(-c4ccccc4)oc13)C=CC(C)(C)O2
inactive: S. cerevisiae deletion strains, locus YBR009C, strain hhf1, stronger effect = lower value 0.917 | S. cerevisiae deletion strains, locus YBR021W, strain FUR4, stronger effect = lower value 0.958 | S. cerevisiae deletion strains, locus YBR171W, strain sec66, stronger effect = lower value 0.939 | S. cerevisiae deletion strains, locus YBR279W, strain paf1, stronger effect = lower value 0.988 | S. cerevisiae deletion strains, locus YCL016C, strain dcc1, stronger effect = lower value 0.962 | S. cerevisiae deletion strains, locus YDL005C, strain med2, stronger effect = lower value 0.981 | S. cerevisiae deletion strains, locus YDL040C, strain nat1, stronger effect = lower value 1.01 | S. cerevisiae deletion strains, locus YDR001C, strain nth1, stronger effect = lower value 0.931 | S. cerevisiae deletion strains, locus YDR137W, strain rgp1, stronger effect = lower value 1.04 | S. cerevisiae deletion strains, locus YDR159W, strain sac3, stronger effect = lower value 0.876 | S. cerevisiae deletion strains, locus YDR195W, strain ref2 0.896 | S. cerevisiae deletion strains, locus YER016W, strain bim1, stronger effect = lower value 0.987 | S. cerevisiae deletion strains, locus YER110C, stronger effect = lower value 0.927 | S. cerevisiae deletion strains, locus YGL078C, strain dbp3, stronger effect = lower value 0.942 | S. cerevisiae deletion strains, locus YGL167C, strain pmr1, stronger effect = lower value 0.996 | S. cerevisiae deletion strains, locus YGL227W, strain vid30, stronger effect = lower value 0.973 | S. cerevisiae deletion strains, locus YGL240W, strain doc1, stronger effect = lower value 0.977 | S. cerevisiae deletion strains, locus YGR252W, strain gcn5, stronger effect = lower value 0.774 | S. cerevisiae deletion strains, locus YHR013C, strain ard1, stronger effect = lower value 0.998 | S. cerevisiae deletion strains, locus YJL129C, strain trk1, stronger effect = lower value 0.894 | S. cerevisiae deletion strains, locus YKL009W, strain mrt4, stronger effect = lower value 1.02 | S. cerevisiae deletion strains, locus YKL068W, stronger effect = lower value 0.977 | S. cerevisiae deletion strains, locus YKL085W, strain MDH1 (second series), stronger effect = lower value 0.984 | S. cerevisiae deletion strains, locus YKL085W, strain MDH1, stronger effect = lower value 0.984 | S. cerevisiae deletion strains, locus YKL160W, strain elf1, stronger effect = lower value 0.99 | S. cerevisiae deletion strains, locus YLL026W, stronger effect = lower value 0.94 | S. cerevisiae deletion strains, locus YLL041C, strain sdh2, stronger effect = lower value 0.979 | S. cerevisiae deletion strains, locus YLR102C, strain apc9, stronger effect = lower value 0.93 | S. cerevisiae deletion strains, locus YMR078C, strain ctf18, stronger effect = lower value 0.92 | S. cerevisiae deletion strains, locus YNL250W, strain rad50, stronger effect = lower value 0.951 | S. cerevisiae deletion strains, locus YNL322C, strain KRE1 (second series), stronger effect = lower value 0.943 | S. cerevisiae deletion strains, locus YNR049C, strain mso1, stronger effect = lower value 0.958 | S. cerevisiae deletion strains, locus YOL012C, strain htz1 0.278 | S. cerevisiae deletion strains, locus YOR290C, strain snf2, stronger effect = lower value 0.887 | S. cerevisiae deletion strains, locus YPL240C, strain hsp82, stronger effect = lower value 0.956 | S. cerevisiae deletion strains, locus YPR141C, strain kar3, stronger effect = lower value 0.962
active: S. cerevisiae deletion strains, locus YAL021C, strain ccr4, stronger effect = lower value 0.79 | S. cerevisiae deletion strains, locus YAL026C, strain drs2, stronger effect = lower value 0.566 | S. cerevisiae deletion strains, locus YAL030W, strain snc1, stronger effect = lower value 0.886 | S. cerevisiae deletion strains, locus YBL061C, strain skt5, stronger effect = lower value 0.688 | S. cerevisiae deletion strains, locus YBR023C, strain chs3, stronger effect = lower value 0.687 | S. cerevisiae deletion strains, locus YBR229C, strain ROT2, stronger effect = lower value 0.829 | S. cerevisiae deletion strains, locus YBR231C, strain swc5, stronger effect = lower value 0.678 | S. cerevisiae deletion strains, locus YCL011C, strain gbp2, stronger effect = lower value 0.683 | S. cerevisiae deletion strains, locus YCL029C, strain bik1, stronger effect = lower value 0.678 | S. cerevisiae deletion strains, locus YCL061C, strain MRC1, stronger effect = lower value 0.748 | S. cerevisiae deletion strains, locus YCL069W, strain vba3, stronger effect = lower value 0.751 | S. cerevisiae deletion strains, locus YCR088W, strain abp1, stronger effect = lower value 0.835 | S. cerevisiae deletion strains, locus YDL035C, strain GPR1, stronger effect = lower value 0.589 | S. cerevisiae deletion strains, locus YDL074C, strain BRE1, stronger effect = lower value 0.49 | S. cerevisiae deletion strains, locus YDL101C, strain DUN1, stronger effect = lower value 0.628 | S. cerevisiae deletion strains, locus YDL185W, strain tfp1, stronger effect = lower value 0.769 | S. cerevisiae deletion strains, locus YDL192W, strain arf1, stronger effect = lower value 0.732 | S. cerevisiae deletion strains, locus YDR069C, strain doa4, stronger effect = lower value 0.613 | S. cerevisiae deletion strains, locus YDR101C, strain arx1, stronger effect = lower value 0.809 | S. cerevisiae deletion strains, locus YDR162C, strain NBP2, stronger effect = lower value 0.326 | S. cerevisiae deletion strains, locus YDR297W, strain sur2, stronger effect = lower value 0.821 | S. cerevisiae deletion strains, locus YDR318W, strain mcm21, stronger effect = lower value 0.73 | S. cerevisiae deletion strains, locus YDR334W, strain swr1, stronger effect = lower value 0.582 | S. cerevisiae deletion strains, locus YDR335W, strain msn5, stronger effect = lower value 0.793 | S. cerevisiae deletion strains, locus YDR388W, stronger effect = lower value 0.745 | S. cerevisiae deletion strains, locus YDR392W, strain spt3, stronger effect = lower value 0.602 | S. cerevisiae deletion strains, locus YDR502C, strain sam2, stronger effect = lower value 0.794 | S. cerevisiae deletion strains, locus YEL003W, strain gim4, stronger effect = lower value 0.683 | S. cerevisiae deletion strains, locus YEL037C, strain rad23, stronger effect = lower value 0.788 | S. cerevisiae deletion strains, locus YEL061C, strain CIN8 (second series), stronger effect = lower value 0.876 | S. cerevisiae deletion strains, locus YER015W, strain faa2, stronger effect = lower value 0.457 | S. cerevisiae deletion strains, locus YER111C, strain swi4, stronger effect = lower value 0.734 | S. cerevisiae deletion strains, locus YER155C, strain BEM2 (second series), stronger effect = lower value 0.755 | S. cerevisiae deletion strains, locus YER155C, strain BEM2, stronger effect = lower value 0.762 | S. cerevisiae deletion strains, locus YER167W, strain BCK2, stronger effect = lower value 0.683 | S. cerevisiae deletion strains, locus YFR010W, strain ubp6, stronger effect = lower value 0.632 | S. cerevisiae deletion strains, locus YGL086W, strain mad1, stronger effect = lower value 0.701 | S. cerevisiae deletion strains, locus YGL173C, strain kem1, stronger effect = lower value 0.475 | S. cerevisiae deletion strains, locus YGL248W, strain PDE1, stronger effect = lower value 0.586 | S. cerevisiae deletion strains, locus YGL253W, strain hxk2, stronger effect = lower value 0.657 | S. cerevisiae deletion strains, locus YGR078C, strain PAC10, stronger effect = lower value 0.554 | S. cerevisiae deletion strains, locus YGR135W, strain pre9, stronger effect = lower value 0.69 | S. cerevisiae deletion strains, locus YHR027C, strain rpn1, stronger effect = lower value 0.356 | S. cerevisiae deletion strains, locus YHR079C, strain IRE1 (second series), stronger effect = lower value 0.774 | S. cerevisiae deletion strains, locus YHR094C, strain hxt1, stronger effect = lower value 0.828 | S. cerevisiae deletion strains, locus YHR129C, strain ARP1, stronger effect = lower value 0.55 | S. cerevisiae deletion strains, locus YHR142W, strain chs7, stronger effect = lower value 0.653 | S. cerevisiae deletion strains, locus YHR200W, strain rpn10, stronger effect = lower value 0.731 | S. cerevisiae deletion strains, locus YIL066C, strain RNR3, stronger effect = lower value 0.54 | S. cerevisiae deletion strains, locus YIL073C, strain SPO22, stronger effect = lower value 0.32 | S. cerevisiae deletion strains, locus YIL125W, strain kgd1, stronger effect = lower value 0.88 | S. cerevisiae deletion strains, locus YIR030C, strain dcg1, stronger effect = lower value 0.837 | S. cerevisiae deletion strains, locus YJL092W, strain hpr5, stronger effect = lower value 0.834 | S. cerevisiae deletion strains, locus YJL095W, strain BCK1 (second series), stronger effect = lower value 0.628 | S. cerevisiae deletion strains, locus YJL095W, strain BCK1, stronger effect = lower value 0.379 | S. cerevisiae deletion strains, locus YJL115W, strain asf1, stronger effect = lower value 0.829 | S. cerevisiae deletion strains, locus YJL134W, strain LCB3, stronger effect = lower value 0.778 | S. cerevisiae deletion strains, locus YJL154C, strain vps35, stronger effect = lower value 0.817 | S. cerevisiae deletion strains, locus YJL164C, strain tpk1, stronger effect = lower value 0.732 | S. cerevisiae deletion strains, locus YJL166W, strain qcr8, stronger effect = lower value 0.891 | S. cerevisiae deletion strains, locus YJL168C, strain set2, stronger effect = lower value 0.864 | S. cerevisiae deletion strains, locus YJL187C, strain SWE1 (second series), stronger effect = lower value 0.417 | S. cerevisiae deletion strains, locus YJL187C, strain SWE1, stronger effect = lower value 0.639 | S. cerevisiae deletion strains, locus YJR043C, strain POL32, stronger effect = lower value 0.496 | S. cerevisiae deletion strains, locus YKL190W, strain CNB1, stronger effect = lower value 0.585 | S. cerevisiae deletion strains, locus YKR001C, strain vps1, stronger effect = lower value 0.816 | S. cerevisiae deletion strains, locus YKR026C, strain gcn3, stronger effect = lower value 0.899 | S. cerevisiae deletion strains, locus YKR091W, strain srl3, stronger effect = lower value 0.831 | S. cerevisiae deletion strains, locus YLL001W, strain dnm1, stronger effect = lower value 0.74 | S. cerevisiae deletion strains, locus YLR027C, strain aat2, stronger effect = lower value 0.86 | S. cerevisiae deletion strains, locus YLR039C, strain RIC1, stronger effect = lower value 0.379 | S. cerevisiae deletion strains, locus YLR058C, strain SHM2, stronger effect = lower value 0.563 | S. cerevisiae deletion strains, locus YLR221C, strain rsa3, stronger effect = lower value 0.835 | S. cerevisiae deletion strains, locus YLR258W, strain gsy2, stronger effect = lower value 0.892 | S. cerevisiae deletion strains, locus YLR262C, strain YPT6 (second series), stronger effect = lower value 0.542 | S. cerevisiae deletion strains, locus YLR268W, strain sec22, stronger effect = lower value 0.633 | S. cerevisiae deletion strains, locus YLR320W, strain mms22, stronger effect = lower value 0.762 | S. cerevisiae deletion strains, locus YLR342W, strain FKS1, stronger effect = lower value 0.514 | S. cerevisiae deletion strains, locus YLR357W, strain rsc2, stronger effect = lower value 0.61 | S. cerevisiae deletion strains, locus YLR370C, strain arc18, stronger effect = lower value 0.754 | S. cerevisiae deletion strains, locus YLR371W, strain rom2, stronger effect = lower value 0.623 | S. cerevisiae deletion strains, locus YLR384C, strain iki3, stronger effect = lower value 0.723 | S. cerevisiae deletion strains, locus YLR418C, strain cdc73, stronger effect = lower value 0.502 | S. cerevisiae deletion strains, locus YML016C, strain PPZ1, stronger effect = lower value 0.484 | S. cerevisiae deletion strains, locus YML032C, strain rad52, stronger effect = lower value 0.861 | S. cerevisiae deletion strains, locus YML120C, strain ndi1, stronger effect = lower value 0.822 | S. cerevisiae deletion strains, locus YML124C, strain tub3, stronger effect = lower value 0.878 | S. cerevisiae deletion strains, locus YMR058W, strain fet3, stronger effect = lower value 0.143 | S. cerevisiae deletion strains, locus YMR125W, strain sto1, stronger effect = lower value 0.872 | S. cerevisiae deletion strains, locus YMR129W, stronger effect = lower value 0.854 | S. cerevisiae deletion strains, locus YMR205C, strain PFK2, stronger effect = lower value 0.51 | S. cerevisiae deletion strains, locus YMR223W, strain ubp8, stronger effect = lower value 0.711 | S. cerevisiae deletion strains, locus YMR231W, strain pep5, stronger effect = lower value 0.533 | S. cerevisiae deletion strains, locus YMR307W, strain GAS1, stronger effect = lower value 0.53 | S. cerevisiae deletion strains, locus YNL067W, strain RPL9B, stronger effect = lower value 0.697 | S. cerevisiae deletion strains, locus YNL071W, strain lat1, stronger effect = lower value 0.898 | S. cerevisiae deletion strains, locus YNL153C, strain GIM3, stronger effect = lower value 0.619 | S. cerevisiae deletion strains, locus YNL209W, strain ssb2, stronger effect = lower value 0.277 | S. cerevisiae deletion strains, locus YNL233W, strain BNI4, stronger effect = lower value 0.548 | S. cerevisiae deletion strains, locus YNL248C, strain rpa49, stronger effect = lower value 0.842 | S. cerevisiae deletion strains, locus YNL271C, strain bni1, stronger effect = lower value 0.886 | S. cerevisiae deletion strains, locus YNL298W, strain CLA4, stronger effect = lower value 0.88 | S. cerevisiae deletion strains, locus YNL307C, strain MCK1, stronger effect = lower value 0.775 | S. cerevisiae deletion strains, locus YNR052C, strain pop2, stronger effect = lower value 0.824 | S. cerevisiae deletion strains, locus YOL006C, strain TOP1, stronger effect = lower value 0.319 | S. cerevisiae deletion strains, locus YOL147C, strain pex11, stronger effect = lower value 0.873 | S. cerevisiae deletion strains, locus YOR001W, strain rrp6, stronger effect = lower value 0.836 | S. cerevisiae deletion strains, locus YOR061W, strain CKA2, stronger effect = lower value 0.528 | S. cerevisiae deletion strains, locus YOR069W, strain VPS5, stronger effect = lower value 0.606 | S. cerevisiae deletion strains, locus YOR070C, strain gyp1, stronger effect = lower value 0.77 | S. cerevisiae deletion strains, locus YOR080W, strain dia2, stronger effect = lower value 0.818 | S. cerevisiae deletion strains, locus YOR083W, strain WHI5, stronger effect = lower value 0.616 | S. cerevisiae deletion strains, locus YOR106W, strain vam3, stronger effect = lower value 0.832 | S. cerevisiae deletion strains, locus YOR136W, strain idh2, stronger effect = lower value 0.84 | S. cerevisiae deletion strains, locus YOR144C, strain elg1, stronger effect = lower value 0.893 | S. cerevisiae deletion strains, locus YOR184W, strain ser1, stronger effect = lower value 0.661 | S. cerevisiae deletion strains, locus YOR265W, strain rbl2, stronger effect = lower value 0.699 | S. cerevisiae deletion strains, locus YOR270C, strain vph1, stronger effect = lower value 0.394 | S. cerevisiae deletion strains, locus YOR316C, strain cot1, stronger effect = lower value 0.865 | S. cerevisiae deletion strains, locus YPL051W, strain arl3, stronger effect = lower value 0.48 | S. cerevisiae deletion strains, locus YPL078C, strain atp4, stronger effect = lower value 0.879 | S. cerevisiae deletion strains, locus YPL106C, strain sse1, stronger effect = lower value 0.83 | S. cerevisiae deletion strains, locus YPL241C, strain CIN2, stronger effect = lower value 0.788 | S. cerevisiae deletion strains, locus YPR119W, strain clb2, stronger effect = lower value 0.914 | S. cerevisiae deletion strains, locus YPR163C, strain tif3, stronger effect = lower value 0.771 | S. cerevisiae deletion strains, locus YPR167C, strain met16, stronger effect = lower value 0.712 | S. cerevisiae deletion strains, strain wtn01, stronger effect = lower value 0.632 | S. cerevisiae strains, strain wild type, stronger effect = lower value 0.346
